Bioassay records from PubChem.
Most compounds without a hit are left out; they make up all but 1.6% or so of the library.
KCNQ2 inh = rat KCNQ2 potassium channel inhibitors, primary screen, cell-based, CHO-K1, FluxOR thallium flux, B-score; AID 2156, 2009; Potassium voltage-gated channel subfamily KQT member 2 (Rattus norvegicus), O88943; B-score at 10 µM; 20 min; stronger effect = lower value; 1.1% of 310,000 active;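 active = fluorescence ratio B-score at most minus 3 library SDs, with starting brightness B-score within 2 library SDs, cut at about -5.5 in these data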
KCNQ2 enhance = potentiators of rat KCNQ2 potassium channel | 0.54% of 310,000 active | B-score at 10 µM | AID 2239, 2010 | Potassium voltage-gated channel subfamily KQT member 2 (Rattus norvegicus), O88943 | CHO-K1 KCNQ2, FluxOR thallium flux fluorescence; stronger effect = higher value;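 active = fluorescence ratio B-score at least 3 SD of library B-scores, with initial fluorescence B-score within 3 of them, cut at about 5.3 in these data; same plate scores as AID 2156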;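 note: B-score of peak minus minimum over baseline fluorescence ratio after K+ and Tl+ stimulus; positive B-score means potentiation of KCNQ2 with more thallium influx and brighter signal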
Kir21 confirm = mouse Kir2.1 channel blockers, retest, confirmation, cell-based, FluxOR thallium flux, duplicate; shares compounds with KCNQ2 enhance; Kir2.1-expressing cells, FluxOR thallium flux fluorescence; stronger effect = lower value; Tl flux remaining, % of negative control (stronger effect = lower value), % at 10 µM; 41% of 2,300 active; AID 2032, 2009;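 active = Primary-screen hit whose thallium flux fell at least 3 control SD below untreated wells in both duplicates, with normal baseline fluorescence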;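 note: 0% = blank wells without stimulus and 100% = stimulated no-compound controls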
HEK293 ctr = parental HEK293 activity in Kir2.1 inhibitor counter-screen; shares compounds with KCNQ2 enhance; parental HEK293 cells, FluxOR thallium flux fluorescence; 0% = unstimulated blank wells; FluxOR signal as % of negative control (100 = no effect), % at 10 µM; 19% of 2,300 active;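 active = dye signal at least 3 control SD above or below untreated wells in both duplicates, raw fluorescence within 3, either direction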;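 note: percent is based on the flux ratio of peak minus minimum fluorescence over baseline F0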
CHO-K1 Tl ctr = nonspecific thallium flux increase in parental CHO-K1, confirmation, counter-screen for KCNQ2 potentiator project, cell-based, FluxOR thallium flux, duplicate | shares compounds with KCNQ2 enhance | parental CHO-K1 cells, FluxOR thallium flux fluorescence; zero = vehicle mean+3SD, 100% = vehicle-minus-blank window | activity increase over 3SD of controls, % at 10 µM | 43% of 1,200 active;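 active = signal rise of at least 3 SD above the untreated control mean, in both duplicate wells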;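 note: counter screen of KCNQ2 potentiator hits so any rise reflects channel-independent effects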
KCNQ1 pot spec = human KCNQ1 channel potentiation off-target, confirmation, selectivity assay for KCNQ2 potentiator project, cell-based, CHO, FluxOR thallium flux; shares compounds with KCNQ2 enhance; activation over 3SD threshold, % at 10 µM; 28% of 1,200 active; AID 2283, 2010; CHO KCNQ1 stable, FluxOR thallium flux fluorescence; beyond 3SD, as % of vehicle-control signal;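 active = fluorescence ratio rise of at least 3 SD of vehicle wells above their mean, in both replicate wells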;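 note: 0% = vehicle mean plus 3 SD and 100% = vehicle minus unstimulated blank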
KCNQ2 pot conf = rat KCNQ2 channel potentiators, confirmation, cell-based, CHO, FluxOR thallium flux, duplicate; shares compounds with KCNQ2 enhance; AID 2287, 2010; potentiation, less the hit threshold, % at 10 µM; CHO-KCNQ2 cells, FluxOR thallium flux fluorescence; 68% of 1,200 active;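 active = fluorescence ratio rising 3 SD or more over the vehicle control mean in both replicates, plus primary screen hit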;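 note: peak minus minimum thallium fluorescence divided by baseline after K/Tl stimulus; 0% = vehicle mean plus 3 SD and 100% = vehicle minus unstimulated blank difference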
Kir2-1 sel = mouse Kir2.1 channel activation off-target, confirmation, selectivity assay for KCNQ2 potentiator project, cell-based, HEK293, FluxOR thallium flux; 2% of 1,200 active; HEK293 Kir2.1, FluxOR thallium flux fluorescence; activity over 3SD threshold, % at 10 µM; shares compounds with KCNQ2 enhance;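 active = fluorescence ratio rise of at least 3 SD above the vehicle-control mean, seen in both replicates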;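 note: 0% = vehicle mean plus 3 SD and 100% = vehicle minus no-stimulus blank window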
KCNQ2 W236L pot = potentiators of retigabine-insensitive KCNQ2 W236L, mechanism study for KCNQ2 potentiator project, cell-based, rat KCNQ2 W236L, CHO, automated patch clamp; shares compounds with KCNQ2 enhance; automated patch clamp current; current increase over 3SD of negative controls (%), stronger effect = higher value, % at 25 µM; 10% of 940 active;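 active = current increase at least 3 SD of the untreated controls above them in both duplicate recordings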
* marks the source's active call; other numbers are inactive results; i = inactive; . = no result given.

SMILES | KCNQ2 inh | KCNQ2 enhance | Kir21 confirm | HEK293 ctr | CHO-K1 Tl ctr | KCNQ1 pot spec | KCNQ2 pot conf | Kir2-1 sel | KCNQ2 W236L pot
Cc1cc(Cl)c(S(=O)(=O)NC2CCCC2)cc1OCC(=O)NC1CCCCC1 | i | 0.41 | . | . | . | . | . | . | .
CCn1c(CNc2ccc(Cl)cc2)nnc1SCC(=O)OC1CCCCC1 | i | 0.06 | 71.0%* | i | . | . | . | . | .
O=c1cc(-c2ccccc2)nc2c(-c3ccccc3)c(C(F)(F)F)[nH]n12 | i | 23.1* | i | 366.0%* | 6.8* | -17.2 | 94.1* | -28.9 | i
C=CCc1ccc(OCC(O)CN2CCc3ccccc3C2)c(OC)c1 (stereo not given) | i | . | 30.5%* | i | . | . | . | . | .
CN(C)c1nc(SCC(=O)Nc2ccc(Cl)c(Cl)c2)nc(N2CCOCC2)n1 | i | 1.51 | . | . | . | . | . | . | .
Cc1nc2c(-c3ccc(F)cc3)c(C)nn2c(C)c1CCC(=O)N1CCN(c2ccccc2)CC1 | i | . | . | . | . | . | . | . | .
CN(C)c1ccc(NC(=O)CCN2CCN(c3ccccn3)CC2)cc1 | i | . | . | . | . | . | . | . | .
C=CCOc1ccccc1CNCCc1ccc(S(N)(=O)=O)cc1 | i | . | . | . | . | . | . | . | .
CCOC(=O)CSc1nc(Cc2ccccc2)nc2ccccc12 | i | . | 70.0%* | i | . | . | . | . | .
CC(=O)/C=C/n1c(=S)oc2ccccc21 | i | 5.37* | i | i | -4.2 | -9.5 | -11.5 | -30.9 | .
CCOc1ccc(CCNC(=O)COC(=O)c2nccnc2N)cc1OCC | i | . | . | . | . | . | . | . | .
CCOC(=O)c1c(NC(=O)C(NCCN(C)C)c2ccccc2)sc2c1CCCC2 (stereo not given) | i | . | 41.5%* | i | . | . | . | . | .
CN1CCN(c2ccc(CNS(=O)(=O)c3ccsc3)cc2)CC1 | i | 0.14 | . | . | . | . | . | . | .
CCOC(=O)c1c(NC(=O)OC)sc2c1CCC2 | i | 0.81 | . | . | . | . | . | . | .
Cc1ccc(NC(=S)NCc2ccc(Cl)cc2)c(OC(F)F)c1 | i | . | . | . | . | . | . | . | .
CC1CCN(CC(=O)Nc2ccc(C(=O)N3CCCCC3)cc2)CC1 | i | 0.44 | . | . | . | . | . | . | .
CC1(C)C(=O)OC(c2c3ccccc3cc3ccccc23)C(C)(C)C1=O (stereo not given) | i | 6.19* | i | i | 11.8* | 90.5* | -6.1 | -30.8 | .
Cc1nc(Cl)c(C(=O)NC(C)(C)C)c(C)c1Cl | i | . | . | . | . | . | . | . | .
Cc1cc(C)c(Cn2c3ccccc3c3cnn(CC(=O)NCc4ccccn4)c(=O)c32)c(C)c1 | i | 13.5* | i | i | -40.5 | -14.0 | 8.7* | -12.4 | i
COc1cc(C)c(C(=O)Oc2cc(C)c(C(=O)O)c(O)c2C)c(O)c1C | i | 5.25 | . | . | . | . | . | . | .
CC(C)Cn1c(=O)c(C(=O)Nc2ccccc2S(N)(=O)=O)c(O)c2ccccc21 | i | . | . | . | . | . | . | . | .
CCOC(=O)CSc1ncnc2c(C(=O)OCC)c3n(c12)CCC3 | i | 1.98 | . | . | . | . | . | . | .
CCOC(=O)c1c(NC(=O)c2c(C(=O)O)cccc2[N+](=O)[O-])sc2c1CCCC2 | i | 0.39 | . | . | . | . | . | . | .
COc1ccc2c(c1)Sc1ccccc1N2CCN(C)C | i | . | . | . | . | . | . | . | .
O=C1ON=C(c2ccccc2)/C1=C/c1ccc(O)c(O)c1 | i | 6.82* | 70.5%* | i | -3.8 | -5.6 | -1.3 | -70.9 | i
